According to PubChem BioAssay (NCI):
Where “and” joins values, the source holds several entries; their conditions need not be identical. Equal entries are not always repeated. The panel holds about 83,000 compounds, 20% with a hit somewhere; the sample as a whole holds those more often.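 The test compound was applied at a single concentration to cells in 96-well plates for 48 hours, and percent growth was recorded.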 Values without a mark were called inactive. Calls of active or inactive are those of the source. The calls were made as follows: active = growth percent below 10; inactive = the rest.

tested on: MDA-MB-468 breast; test: NCI-60 one-dose screen, 48 h (100 = growth as untreated, 0 = no growth, -100 = all killed); conditions: 10 µM unless noted

SMILES | growth
Nc1c(C(=O)Nc2ccccc2)sc2nc3c(cc12)CCCCCC3 | -25% (active)
O=C1/C=C/[C@@H](O)[C@@H]2C[C@@H](O)C[C@H]2/C=C/CCC[C@H](CCc2ccc(C(F)(F)F)cc2)O1 | -20.3% (active)
Fc1ccc(CNc2c3ccccc3nc3ccccc23)cc1 | 11.5%
Nc1nccc(Nc2ccccc2)n1 | 116%
Cc1cc(O)c(C2=NN(c3ccc(S(N)(=O)=O)cc3)C(c3ccc(N(C)C)cc3)C2)c(C)c1Cl (configuration not stated) | 91.1%
O=[N+]([O-])c1ccc(-c2cc3c(Nc4ccc(Sc5nc6ccccc6s5)c(Cl)c4)ncnc3s2)cc1 | 26.1%
COc1ccc(NC(=O)c2nc(-c3cc(OC)c(OC)c(OC)c3)n(-c3cccc4ccccc34)n2)cc1OC | 46.4%
C=C1c2nc3ccccc3n2C=C(c2ccc(Cl)cc2)N1Cc1ccc(OC)cc1 | 80.8%
COc1cc(-c2cc3cnccc3c3nc(N)c4ccncc4c23)cc(OC)c1OC | 8.5% (active)
CC(C)(C)c1ccc(CCO)cc1 | 124%
Fc1cccc(-c2ccc3c(c2)C2(CCNCC2)CN3)c1 | 116%
COc1cc2nc(N3CCC[C@@H](NC(=O)C4COc5ccccc5O4)C3)nc(N)c2cc1OC (some centres not stated) | 108% and 103%
COc1cc(/C=C2\CN(C(=O)OC(C)(C)C)C/C(=C\c3ccc(O)c(OC)c3)C2=O)ccc1O | 99.9%
COc1ccc(-c2nc3cc(Cl)c(Cl)cc3n2CC(=O)N=Nc2c(O)[nH]c3ccc(OC)cc23)cc1 | 42.4%
O=C(Nc1ccc(Cl)c(C(F)(F)F)c1)Nc1ccc2c(ccn2C(=O)c2cccc(F)c2)c1 | 9.28% (active)
COc1ccc(CCN2C(=O)CCSC2=S)cc1 | 10.7%
COc1ccc(/C=C2\Oc3cc(OCCN4CCC(Cc5ccccc5)CC4)ccc3C2=O)cc1OC | 31%
COc1cc(OC)c(C2SCC(=O)N2Nc2ncnc3ccccc23)cc1OC (configuration not stated) | 111%
C[C@H]1[C@H](C)CC[C@]2(COC(=O)c3cccnc3)CC[C@]3(C)C(=CC[C@@H]4[C@@]5(C)CCCNC(C)(C)[C@@H]5CC[C@]43C)[C@H]12 | 42.5%

SMILES | growth
C=CCn1cc(-c2nc3ccccc3s2)c2cc(-c3ccc4c5c(cccc35)C(=O)N(N)C4=O)ccc21 | 95.4%
COc1ccc(S(=O)(=O)N2CCCCC2)cc1NC(=O)c1[nH]c(C)c2c1CCCCC2=O | -2.19% (active)
O=c1ccn2nc3ccccc3c2[nH]1 | 95.5%
Cc1ccccc1NC(=O)Nc1nc2ccc([N+](=O)[O-])cc2s1 | -3.68% (active)
CC1(C)N=C(N)N=C(N)N1c1ccc(CCCCc2ccccc2)c(Cl)c1 | -20.8% (active)
Cc1ccc(NC(=O)C2CCC(CN3CCN(C)CC3)CC2)cc1Nc1nccc(-c2cccnc2)n1 (configuration not stated) | 94.8%
Oc1c(Cl)cc(Cl)cc1C(c1cc(Cl)cc(Cl)c1O)C(Cl)(Cl)Cl | -30.5% (active)
O[C@@H]1CCO[C@H](c2ccc3ccccc3c2)C1 | 107%
COc1ccc(S(=O)(=O)NCCCNc2nccc(-c3cn(C(C)(C)C)nc3-c3ccc(Cl)c(OC)c3)n2)cc1 | 76.8%
C=CC(=O)Nc1cccc(-c2nc(SC)nc(Nc3ccccc3OC)c2C#N)c1 | 18.2%
C[N+]1=C(/C=C\C=C\c2ccccc2)C(C)(C)c2ccccc21 | -14.9% (active)
COc1cc(C(=O)c2cc(C(C)=O)c3c(C)cccn23)cc(OC)c1OC | 81.8%
O=C(O)C(c1ccccc1)C(O)c1ccccc1 (configuration not stated) | 101%
O=C(CN1C(=O)CCC1=O)Nc1ncc(Cc2ccc(F)cc2)s1 | 109%
C#CCNC(=O)[C@H](Cc1ccccc1)NC(=O)[C@]12CC[C@@H](C(=C)C)[C@@H]1[C@H]1CC[C@@H]3[C@@]4(C)CCC(=O)C(C)(C)[C@@H]4CC[C@@]3(C)[C@]1(C)CC2 | 63.7%
COc1ccc(/C=C/C(=O)c2cccc(NS(C)(=O)=O)c2)cc1 | 47%
COc1c(N2CC3CCCN(C(C)=O)C3C2)c(F)cc2c(=O)c(C(=O)N[C@H]3C(O)[C@@H](O)C(CO)O[C@H]3O)cn(C3CC3)c12 (some centres not stated) | 98%
Cc1ccc(OC(=O)c2ccc(Cl)cc2)cc1 | 105%
